Mtb UGM inh = blocks M. tuberculosis UGM enzyme; inhibition, % at 10 µM; 0.06% of 320,000 active; P9WIQ1; purified UGM, fluorescence polarization probe displacement; in the data active = inhibition above about 10%, passing the limit was not always enough
FadD28 binding = blocks FadD28 binding to the bisubstrate probe | inhibition, % at 12.5 µM | 0.22% of 360,000 active | fluorescence polarization; in the data active = inhibition above about 8.5%, passing the limit was not always enough
Rv3671c inh = inhibits the M. tuberculosis serine protease Rv3671c; P9WHR9; inhibition, % at 5.96 µM; 0.048% of 320,000 active; AID 2606; in the data active = inhibition above about 38%;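 note: extracellular domain of Rv3671c used as enzyme; 0% = enzyme with DMSO and 100% = no enzyme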
Target sequence (P9WHR9 whole entry, looked up, the tested form may be a part): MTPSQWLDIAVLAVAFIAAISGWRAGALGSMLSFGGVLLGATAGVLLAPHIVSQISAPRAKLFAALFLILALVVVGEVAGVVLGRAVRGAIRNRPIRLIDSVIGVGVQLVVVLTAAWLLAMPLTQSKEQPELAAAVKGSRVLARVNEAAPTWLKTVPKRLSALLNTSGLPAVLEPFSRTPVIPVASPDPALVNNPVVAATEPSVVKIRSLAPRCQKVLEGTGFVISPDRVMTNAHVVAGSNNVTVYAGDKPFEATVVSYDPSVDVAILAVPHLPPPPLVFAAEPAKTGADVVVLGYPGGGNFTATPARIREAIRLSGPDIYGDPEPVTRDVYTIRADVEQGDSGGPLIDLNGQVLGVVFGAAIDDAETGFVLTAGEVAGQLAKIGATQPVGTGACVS
Mtb hypoxia inh = inhibitors of hypoxia-regulated fluorescent reporter in Mycobacterium tuberculosis. M. tuberculosis hypoxia-regulated fluorescent reporter, fluorescence. fluorescence inhibition, % (no concentration beside the values). 0.1% of 300,000 active. AID 1159583; in the data active = fluorescence inhibition mostly above about 23%, no sharp cut-off; inactive = mostly below about 17%
RecA intein inh = Mtb RecA intein splicing inhibition; 0.75% of 290,000 active; inhibition, % (concentration not given with the values); P9WHJ3; cell-free RecA intein splicing, fluorescence; in the data active = inhibition above about 30%;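 note: 0% = vehicle wells and 100% = reference inhibitor control wells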
Mtb betalactam = beta-lactam sensitization of Mtb H37Rv; AID 434955; inhibition, % at 25 µM; 0.27% of 330,000 active; M. tuberculosis H37Rv growth with meropenem, percent inhibition; call rule not given here;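 note: growth measured after seven days incubation then overnight dye step; 0% = bacteria only wells and 100% = bacteria with antibiotic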
* = called active by the depositor; ? = inconclusive; . = no result given; ! = a repeat was not active. This is a sample that favours compounds with a hit; in the whole collection about 0.92% have one here.

SMILES	Mtb UGM inh	FadD28 binding	Rv3671c inh	Mtb hypoxia inh	RecA intein inh	Mtb betalactam
CCOc1cc(/C=C2\C(=O)N(c3nc(-c4ccc(Br)cc4)cs3)N=C2c2ccccc2)ccc1O	-1	27*	18	4	4	4
CCCCn1c(N)c(C(=O)NCc2cccs2)c2nc3ccccc3nc21	1	0	-53	1	75*	12
CN(CC(=O)NC(=O)NCc1ccccc1)CC(=O)Nc1ccc(Cl)c(C(F)(F)F)c1	-2	-2	2	7	6	2
CCOc1ccc(CNC(=S)N/N=C\c2ccc([N+](=O)[O-])cc2)cc1	-1	-3	-4	.	-3	-17
CCOC(=O)c1nnc(-c2ccccc2)nc1Oc1ccccc1Cl	1	-2	5	.	45*	27
O=c1c(CO)cc(CO)cc(CO)c1O	2	0	-4	10	-3	0
CCOc1ccc2noc3c2c1C(=O)c1ccccc1-3	21*	1	-8	.	10	5
CNC(=O)c1nnsc1S(=O)c1ccc(Cl)cc1 (stereo not drawn)	.	-1	.	20	40*	.
O=[N+]([O-])c1nn(-c2cccc(Cl)c2)n(O)c1=NCc1cccnc1	2	-2	0	57*	-4	?
COc1cc2c(cc1OC)-c1c3c(cc4c1C(C2)N(C)CC4)OCO3 (stereo not drawn)	.	.	.	8	.	.
Cc1nnc(NC(=O)COc2ccccc2)s1	2	0	0	2	-3	7
Cc1cccc(C2C3=C(Nc4[nH]n(-c5ccccc5)c(=O)c42)c2ccccc2C3=O)c1 (stereo not drawn)	.	22*	.	6	9	.
O=C(CCCN1C(=O)c2cccc3cccc(c23)C1=O)N1CCN(c2ccccc2O)CC1	-3	-1	2	16	-5	0
Cc1ccc(Nc2cc(C)nn2-c2nc(C)cc(C)n2)cc1	2	-3	1	.	4	97
O=C(O)CCCCCCCCCCP(=O)(c1ccccc1)c1ccccc1	1	-3	0	15	1	-5
Cc1ccc(OCC(=O)Oc2cccc(C)c2)cc1	2	-2	5	6	7	-4
CC(=O)NC(CC(=O)NCC(=O)Nc1ccc(F)c(F)c1)c1ccccc1 (stereo not drawn)	3	1	7	-17	0	-6
Cc1cc(O)c(C(C)C)cc1N=Cc1cc([N+](=O)[O-])ccc1O	2	0	-1	1	-2	21
COc1ccccc1NS(=O)(=O)c1cccc(NC(=O)Nc2ccc(Cl)cc2)c1	1	31*	-335	13	0	-10
O=C(CCl)Nc1sccc1C(=O)c1ccccc1	3	-2	-11	.	57*	100
CCCCc1oc2ccccc2c1C(=O)c1cc(I)c(OCCN(CC)CC)c(I)c1	-2	-2	6	17	38*	.
Cc1nn(-c2ccccc2)c(Cl)c1C(=O)NCC1CCCO1 (stereo not drawn)	14*	-1	-7	1	.	1
CC(C)(C)n1nnnc1C(c1cccs1)N(Cc1cccnc1)Cc1ccccc1Cl (stereo not drawn)	0	-3	-1	3	35*	-4
S=C(Nc1ccc2nsnc2c1)N1CCCCCC1	-2	-1	-162	-1	55*	4
O=C(O)c1cc2c(s1)CCCC2	0	0	2	5	.	-11
SMILES	Mtb UGM inh	FadD28 binding	Rv3671c inh	Mtb hypoxia inh	RecA intein inh	Mtb betalactam
O=C(Nc1ccc(S(=O)(=O)NC2=NCCCCC2)cc1)c1ccc([N+](=O)[O-])s1	1	-1	-1	17	-2	16
O=C(/C=C/c1ccc2c(c1)OCO2)c1c(O)n(CCc2ccccc2)c(=O)[nH]c1=O	26*	-1	-3	10	7	99
O=C(COC(=O)c1ccc([N+](=O)[O-])o1)NC1CCCC1	21*	-1	-11	.	.	85
CC1=NN(c2nc(C)cc(C)n2)C(=O)C1CCC(C)C (stereo not drawn)	-2	-1	4	9	2	-2
CC1OC(OC2C(Oc3cc(O)c4c(c3)OC(c3ccc(O)cc3)CC4=O)OC(CO)C(O)C2O)C(O)C(O)C1O (stereo not drawn)	.	.	.	85*!	.	.
CCn1c(O)c(N=Nc2cccc(S(=O)(=O)N3CCOCC3)c2)c(=O)n(CC)c1=S	-1	-1	2	15	59*	-1
Cc1ccccc1C(=O)N/N=C/c1ccc(Sc2ccccn2)o1	1	-2	-12	.	-1	.
O=C(O)C1Nc2c(O)cccc2C2C=CCC12 (stereo not drawn)	1	15*	31	4	.	14
CCOC(=O)C1C(c2ccccc2)N(C)OC1(O)C(F)(F)F (stereo not drawn)	-2	-4	0	4	-1	0
O=C(CSc1ccc(Cl)cc1)Nc1ccc(C2SCCS2)cc1	-4	0	5	-4	-3	-1
COC(=O)COc1ccc(C(=O)OC)cc1	-2	0	-5	0	0	96
CCOC(=O)/C(C#N)=C1/SC(C)C(=O)N1c1ccc(Br)cc1 (stereo not drawn)	0	-2	-9	11	32*	-10
O=C1NC(=S)N(c2ccccc2)C(=O)/C1=C/c1ccco1	-4	11*	-63	.	7	2
CCC(=O)N(Cc1cc(=O)[nH]c2ccccc12)c1ccccc1	-3	1	3	20	-1	-9
C=CCn1c(C(C)NC(=O)c2cccs2)n[nH]c1=S (stereo not drawn)	0	-5	11	-2	3	6
CC(=O)Nc1nonc1-c1nc2ccccc2n1CC1CC1	1	-1	-3	.	-8	44
CC(C)Cc1ccc([C@H](C)C(=O)O)cc1	1	-3	-6	.	3	3
O=C1c2ccccc2-c2nnc(-c3ccc(O)cc3)cc21	1	-2	-24	5	49*	58
CCOC(=O)c1ccc(NC(=O)c2nc(S(=O)(=O)Cc3ccccc3)ncc2Cl)cc1	1	-4	-34	.	27	3
CCN(CC)C(=O)CSc1nnc2nnc3cc(C)ccc3n12	0	2	6	.	-2	78
CCc1ccc(-c2cc(C(F)(F)F)n3nc(C(=O)Nc4c(C)nn(Cc5ccccc5C)c4C)cc3n2)s1	1	1	-1	-1	-46	?
Cc1cccc(NC2=C/C(=N/S(=O)(=O)c3cccs3)c3ccccc3C2=O)c1	1	0	-107	.	.	4
O=C(NC1CCCCC1)C(c1ccccc1)N1CCOCC1 (stereo not drawn)	0	-5	0	.	2	4
CCCc1c(C)c2c(C)[nH]nc2oc1=O	-1	0	-2	-1	41*	-3
